According to PubChem BioAssay (NCI):
About 79,000 compounds went through this panel and 15% of them were active in at least one assay; those are over-represented in the sample as a whole. Active and inactive are the calls of the source. Rule as the data show it: active = growth inhibition above about 70%; inactive = the rest.

Assays:
[1] = NCI Yeast Anticancer Drug Screen. Data for the rad52 strain (AID 147);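 also: 0% = growth of vehicle-treated control cultures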; details: S. cerevisiae rad52 mutant growth inhibition, active compounds read high
Summary of the method: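 DNA repair-defective yeast; compound exposure; growth scored against vehicle controls.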

[2] = NCI Yeast Anticancer Drug Screen. Data for the wt1 strain (AID 149);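 also: 0% = growth of vehicle-treated wt1 cultures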; details: S. cerevisiae wt1 strain (SPY 50644) growth inhibition, active compounds read high
Summary of the method: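 Yeast wt1 strain exposed to compounds; growth inhibition measured relative to vehicle-treated controls.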

[3] = NCI Yeast Anticancer Drug Screen. Data for the rad50EPP+ strain (AID 151);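 also: 0% = growth of vehicle-treated control cultures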; details: S. cerevisiae rad50 mutant strain, active compounds read high
Summary of the method: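 rad50EPP+ yeast treated with test compounds. Readout: growth vs vehicle control.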

[4] = NCI Yeast Anticancer Drug Screen. Data for the mgt1 strain (AID 153); details: S. cerevisiae mgt1 mutant growth inhibition, active compounds read high
Summary of the method: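 Growth inhibition relative to vehicle controls was scored for the mgt1 yeast strain after compound exposure.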

[5] = NCI Yeast Anticancer Drug Screen. Data for the rad50 strain (AID 155);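 also: 0% = growth of vehicle-only cultures of the same strain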; details: S. cerevisiae rad50 strain growth inhibition, active compounds read high
Summary of the method: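 Yeast carrying a defined DNA repair defect were exposed to test compounds, and growth was compared with vehicle-treated controls to give percent inhibition.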

[6] = NCI Yeast Anticancer Drug Screen. Data for the mec2-1 strain (AID 157); details: S. cerevisiae mec2-1 strain, active compounds read high
Summary of the method: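 Growth inhibition is read against vehicle-treated controls after compound exposure of the mec2-1 yeast strain, which is defective in DNA damage repair or cell cycle control.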

[7] = NCI Yeast Anticancer Drug Screen. Data for the rad14 strain (AID 159);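 also: 0% = growth of vehicle-treated control cultures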; details: S. cerevisiae rad14 strain growth inhibition, active compounds read high
Summary of the method: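 Yeast cells carrying a defined DNA-repair defect were exposed to compounds, and growth inhibition was calculated relative to vehicle-treated control cultures.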

[8] = NCI Yeast Anticancer Drug Screen. Data for the sgs1 mgt1 strain (AID 161);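 also: 0% = growth of cultures given vehicle only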; details: S. cerevisiae sgs1 mgt1 strain, active compounds read high
Summary of the method: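 This yeast growth screen uses a strain with defined DNA-repair lesions; compound-treated growth is compared with vehicle-treated growth.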

[9] = NCI Yeast Anticancer Drug Screen. Data for the CLN2oe strain (AID 163);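 also: 0% = growth of vehicle-only control cultures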; details: S. cerevisiae CLN2oe strain, active compounds read high
Summary of the method: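 Compound-treated yeast; growth vs vehicle ctrl = % inhibition. Genetically altered strain (cell-cycle control).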

[10] = NCI Yeast Anticancer Drug Screen. Data for the cln2 rad14 strain (AID 165);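 also: 0% = growth equal to vehicle treated cultures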; details: S. cerevisiae cln2 rad14 strain, active compounds read high
Summary of the method: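 Growth inhibition, relative to vehicle-treated controls, is the read-out. The test organism is a yeast strain with defined genetic alterations, cln2 rad14.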

[11] = NCI Yeast Anticancer Drug Screen. Data for the bub3 strain (AID 167); details: S. cerevisiae bub3 mutant strain, active compounds read high
Summary of the method: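 Compounds were applied to a genetically altered yeast strain carrying a cell-cycle control defect. Growth inhibition was scored against vehicle-treated controls.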

[12] = NCI Yeast Anticancer Drug Screen. Data for the wt2 strain (AID 169);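 also: 0% = growth of vehicle-treated yeast cultures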; details: S. cerevisiae wt2 strain growth inhibition, active compounds read high
Summary of the method: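 Compound exposure of yeast; growth compared with vehicle controls; inhibition reported.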

[13] = NCI Yeast Anticancer Drug Screen. Data for the sgs1 strain (AID 173);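 also: 0% = growth of vehicle-only control cultures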; details: S. cerevisiae sgs1 mutant, active compounds read high
Summary of the method: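 Compounds applied to genetically altered yeast; growth compared with vehicle-treated cultures to give % inhibition.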

[14] = NCI Yeast Anticancer Drug Screen. Data for the mlh1 rad18 strain (AID 175); details: S. cerevisiae mlh1 rad18 strain growth inhibition, active compounds read high
Summary of the method: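 Cells of a genetically altered yeast strain, deficient in DNA damage repair, were treated with compound. Their growth was then compared with that of vehicle-treated cultures to give inhibition.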

[15] = NCI Yeast Anticancer Drug Screen. Data for the rad18 strain (AID 177); details: S. cerevisiae rad18 mutant growth inhibition, active compounds read high
Summary of the method: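 Compounds are applied to a repair-deficient yeast strain, and growth is compared with that of vehicle-treated cultures to give percent inhibition.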

[16] = NCI Yeast Anticancer Drug Screen. Data for the mlh1 strain (AID 171);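 also: 0% = growth of vehicle-treated control cultures of the same strain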; details: S. cerevisiae mlh1 strain growth inhibition, active compounds read high
Summary of the method: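 Compounds are applied to a genetically altered yeast strain, and its growth is compared with that of vehicle-treated cultures to give percent inhibition.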

[17] = at 5.0 µM (retest, dose inferred, filed as 0.5)
[18] = at 50.0 µM (retest, dose inferred, filed as 5.0)

Measured: growth inhibition

Cc1ccc(Cl)c2[nH]c(-c3ccccc3)cc(=O)c12
active: [11]; [18] 93% | [11]; at 50.0 µM 72% | [14]; [18] 94%
inactive: [1]; at 1.2 µM -1% | [1]; at 3.7 µM -1% | [1]; at 11.0 µM 1% | [1]; at 33.0 µM 2% | [1]; at 100.0 µM 3% | [2]; at 1.2 µM -3% | [2]; at 3.7 µM -3% | [2]; at 11.0 µM -4% | [2]; at 33.0 µM -2% | [2]; at 100.0 µM 0% | [3]; at 1.2 µM 1% | [3]; at 3.7 µM 2% | [3]; at 11.0 µM 6% | [3]; at 33.0 µM 9% | [3]; at 100.0 µM 6% | [4]; at 1.2 µM -5% | [4]; at 3.7 µM -3% | [4]; at 11.0 µM 19% | [4]; at 33.0 µM -25% | [4]; at 100.0 µM -4% | [5]; at 1.2 µM -1% | [5]; at 3.7 µM 0% | [5]; [17] -10% | [5]; at 11.0 µM -29% | [5]; at 33.0 µM 0% | [5]; [18] 13% | [5]; at 50.0 µM 29.2% | [5]; at 100.0 µM 0% | [6]; at 1.2 µM 0% | [6]; at 3.7 µM -3% | [6]; [17] -11% | [6]; at 11.0 µM 0% | [6]; at 33.0 µM -2% | [6]; [18] 10% | [6]; at 50.0 µM 40.6% | [6]; at 100.0 µM 0% | [7]; at 1.2 µM -2% | [7]; at 3.7 µM -6% | [7]; at 11.0 µM -2% | [7]; at 33.0 µM -12% | [7]; at 100.0 µM 1% | [8]; [17] -28% | [8]; [18] 12% | [8]; at 50.0 µM 55.5% | [9]; at 1.2 µM 0% | [9]; at 3.7 µM -5% | [9]; at 11.0 µM -1% | [9]; at 33.0 µM -5% | [9]; at 100.0 µM 1% | [10]; [17] -9% | [10]; [18] -2% | [10]; at 50.0 µM 13.4% | [11]; at 1.2 µM -2% | [11]; at 3.7 µM -2% | [11]; [17] -17% | [11]; at 11.0 µM 7% | [11]; at 33.0 µM 0% | [11]; at 100.0 µM 2% | [12]; at 1.2 µM -2% | [12]; at 3.7 µM -1% | [12]; at 11.0 µM -1% | [12]; at 33.0 µM -1% | [12]; at 100.0 µM -1% | [13]; at 1.2 µM -3% | [13]; at 3.7 µM -4% | [13]; at 11.0 µM -4% | [13]; at 33.0 µM -3% | [13]; at 100.0 µM 0% | [14]; [17] -18% | [14]; at 50.0 µM 62.8% | [15]; at 1.2 µM -5% | [15]; at 3.7 µM -1% | [15]; at 11.0 µM -6% | [15]; at 33.0 µM -24% | [15]; at 100.0 µM 14%

COc1ccc2c(c1)C(=O)c1ccccc1C2
inactive: [1]; at 1.2 µM 3% | [1]; at 3.7 µM 9% | [1]; at 11.0 µM 20% | [1]; at 33.0 µM 35% | [1]; at 100.0 µM 34% | [2]; at 1.2 µM 2% | [2]; at 3.7 µM 1% | [2]; at 11.0 µM 5% | [2]; at 33.0 µM 6% | [2]; at 100.0 µM 4% | [3]; at 1.2 µM 3% | [3]; at 3.7 µM 10% | [3]; at 11.0 µM 24% | [3]; at 33.0 µM 42% | [3]; at 100.0 µM 46% | [4]; at 1.2 µM -4% | [4]; at 3.7 µM 2% | [4]; at 11.0 µM 5% | [4]; at 33.0 µM 7% | [4]; at 100.0 µM 10% | [5]; at 1.2 µM 3% | [5]; at 3.7 µM 18% | [5]; [17] -23% | [5]; at 11.0 µM 31% | [5]; at 33.0 µM 48% | [5]; [18] 30% | [5]; at 50.0 µM 7% | [5]; at 100.0 µM 35% | [6]; at 1.2 µM -1% | [6]; at 3.7 µM 5% | [6]; [17] -4% | [6]; at 11.0 µM -1% | [6]; at 33.0 µM 6% | [6]; [18] 23% | [6]; at 50.0 µM 24.4% | [6]; at 100.0 µM 6% | [7]; at 1.2 µM 1% | [7]; at 3.7 µM 6% | [7]; at 11.0 µM 8% | [7]; at 33.0 µM 6% | [7]; at 100.0 µM 7% | [8]; [17] 19% | [8]; [18] 0% | [8]; at 50.0 µM -5.05% | [9]; at 1.2 µM -3% | [9]; at 3.7 µM -1% | [9]; at 11.0 µM 0% | [9]; at 33.0 µM 9% | [9]; at 100.0 µM 4% | [10]; [17] -18% | [10]; [18] 4% | [10]; at 50.0 µM -19.8% | [11]; at 1.2 µM 42% | [11]; at 3.7 µM 67% | [11]; [17] 65% | [12]; at 1.2 µM -1% | [12]; at 3.7 µM 3% | [12]; at 11.0 µM 6% | [12]; at 33.0 µM 7% | [12]; at 100.0 µM 7% | [16]; at 1.2 µM 1% | [16]; at 3.7 µM -1% | [16]; at 11.0 µM 4% | [16]; at 33.0 µM 11% | [16]; at 100.0 µM 28% | [14]; [17] 2% | [14]; [18] 31% | [14]; at 50.0 µM 15.6% | [15]; at 1.2 µM -2% | [15]; at 3.7 µM -1% | [15]; at 11.0 µM 6% | [15]; at 33.0 µM 7% | [15]; at 100.0 µM -6%
active: [11]; at 11.0 µM 74% | [11]; at 33.0 µM 82% | [11]; [18] 85% | [11]; at 50.0 µM 75% | [11]; at 100.0 µM 80%
